This excerpt belongs to a sample that is enriched for the strongest signals.

What all share (experiment): glycan array binding signal (z-score within array); higher = stronger binding
Conditions in all cases: glycan notation: IUPAC condensed, linker removed

For experiment [1], the system named is Gal(b1-4)GlcNAc(b1-2)Man. The method in brief:
(§1)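 The Consortium for Functional Glycomics database supplied 3228 glycan arrays, of which those lacking an available protein sequence were dropped. The binding signal, a within-array Z-score, was averaged across arrays of the same protein sequence and across linkers. Negative scores can be read as non-binding.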

Experiment [2] relates to Gal(b1-4)GlcNAc(b1-2)[Gal(b1-4)GlcNAc(b1-6)]Man(a1-6)[Gal(b1-4)GlcNAc(b1-2)Man(a1-3)]Man(b1-4)GlcNAc(b1-4)GlcNAc. The method in brief:
as §1

For experiment [3], the system named is Gal(b1-4)GlcNAc(b1-3)Gal(b1-4)GlcNAc(b1-3)Gal(b1-4)GlcNAc(b1-2)Man(a1-3)[Gal(b1-4)GlcNAc(b1-3)Gal(b1-4)GlcNAc(b1-3)Gal(b1-4)GlcNAc(b1-2)Man(a1-6)]Man(b1-4)GlcNAc(b1-4)GlcNAc. The method in brief:
as §1

For experiment [4], the system named is Gal(b1-4)GlcNAc(b1-3)Gal(b1-4)GlcNAc(b1-3)Gal(b1-4)GlcNAc(b1-2)Man(a1-3)[Gal(b1-4)GlcNAc(b1-3)Gal(b1-4)GlcNAc(b1-3)Gal(b1-4)GlcNAc(b1-2)Man(a1-6)]Man(b1-4)GlcNAc(b1-4)[Fuc(a1-6)]GlcNAc. In short, it runs like this:
as §1

The subject of experiment [5] is Gal(b1-4)GlcNAc(b1-3)Gal(b1-4)GlcNAc(b1-3)Gal(b1-4)GlcNAc(b1-3)Gal(b1-4)GlcNAc(b1-2)Man(a1-3)[Gal(b1-4)GlcNAc(b1-3)Gal(b1-4)GlcNAc(b1-3)Gal(b1-4)GlcNAc(b1-3)Gal(b1-4)GlcNAc(b1-2)Man(a1-6)]Man(b1-4)GlcNAc(b1-4)[Fuc(a1-6)]GlcNAc. In short, it runs like this: as §1
The test system of experiment [6] is Gal(b1-4)GlcNAc(b1-2)Man(a1-3)Man(b1-4)GlcNAc(b1-4)GlcNAc. The method in brief:
as §1

Experiment [7] has as its system Gal(b1-4)GlcNAc(b1-2)Man(a1-3)[Gal(b1-4)GlcNAc(b1-2)Man(a1-6)]Man(b1-4)GlcNAc(b1-4)[Fuc(a1-6)]GlcNAc. The method in brief: as §1
The test system of experiment [8] is Gal(b1-4)GlcNAc(b1-2)Man(a1-3)[GlcNAc(b1-2)Man(a1-6)]Man(b1-4)GlcNAc(b1-4)GlcNAc. The method in brief:
as §1

Experiment [9] has as its system Gal(b1-4)GlcNAc(b1-2)Man(a1-6)Man(b1-4)GlcNAc(b1-4)GlcNAc. The method in brief:
as §1

Experiment [10] has as its system Gal(b1-4)GlcNAc(b1-3)Gal(b1-4)GlcNAc(b1-3)Gal(b1-4)GlcNAc(b1-2)[Gal(b1-4)GlcNAc(b1-3)Gal(b1-4)GlcNAc(b1-3)Gal(b1-4)GlcNAc(b1-6)]Man(a1-6)[Gal(b1-4)GlcNAc(b1-3)Gal(b1-4)GlcNAc(b1-3)Gal(b1-4)GlcNAc(b1-2)Man(a1-3)]Man(b1-4)GlcNAc(b1-4)[Fuc(a1-6)]GlcNAc. The method in brief:
as §1

In experiment [11] the test system is Gal(b1-4)GlcNAc(b1-3)Gal(b1-4)GlcNAc(b1-3)Gal(b1-4)GlcNAc(b1-3)Gal(b1-4)GlcNAc(b1-2)[Gal(b1-4)GlcNAc(b1-3)Gal(b1-4)GlcNAc(b1-3)Gal(b1-4)GlcNAc(b1-3)Gal(b1-4)GlcNAc(b1-6)]Man(a1-6)[Gal(b1-4)GlcNAc(b1-3)Gal(b1-4)GlcNAc(b1-3)Gal(b1-4)GlcNAc(b1-3)Gal(b1-4)GlcNAc(b1-2)Man(a1-3)]Man(b1-4)GlcNAc(b1-4)[Fuc(a1-6)]GlcNAc. In short, it runs like this:
as §1

For experiment [12], the system named is Gal(b1-4)GlcNAc(b1-2)Man(a1-3)[Gal(b1-4)GlcNAc(b1-2)Man(a1-6)]Man(b1-4)GlcNAc(b1-4)GlcNAc. The method in brief:
as §1

For experiment [13], the system named is Gal(b1-4)GlcNAc(b1-2)Man(a1-6)[Man(a1-3)]Man(b1-4)GlcNAc(b1-4)GlcNAc. The method in brief:
as §1

Experiment [14] concerns Gal(b1-4)GlcNAc(b1-2)[Gal(b1-4)GlcNAc(b1-6)]Man(a1-6)[GlcNAc(b1-4)][Gal(b1-4)GlcNAc(b1-2)[Gal(b1-4)GlcNAc(b1-4)]Man(a1-3)]Man(b1-4)GlcNAc(b1-4)[Fuc(a1-6)]GlcNAc. In short, it runs like this:
as §1

Experiment [15] has as its system Gal(b1-4)GlcNAc(b1-3)Gal(b1-4)GlcNAc(b1-2)Man(a1-3)[Gal(b1-4)GlcNAc(b1-3)Gal(b1-4)GlcNAc(b1-2)Man(a1-6)]Man(b1-4)GlcNAc(b1-4)GlcNAc. In short, it runs like this:
as §1

For experiment [16], the system named is Gal(b1-4)GlcNAc(b1-3)Gal(b1-4)GlcNAc(b1-2)[Gal(b1-4)GlcNAc(b1-3)Gal(b1-4)GlcNAc(b1-6)]Man(a1-6)[Gal(b1-4)GlcNAc(b1-3)Gal(b1-4)GlcNAc(b1-2)Man(a1-3)]Man(b1-4)GlcNAc(b1-4)GlcNAc. In short, it runs like this:
as §1

Experiment [17] has as its system Gal(b1-4)GlcNAc(a1-6)Gal(b1-4)GlcNAc. The method in brief:
as §1

Experiment [18] deals with Gal(b1-4)GlcNAc(b1-2)Man(a1-3)[Man(a1-6)]Man(b1-4)GlcNAc(b1-4)GlcNAc. The method in brief: as §1
Experiment [19] deals with Gal(b1-4)GlcNAc(b1-2)Man(a1-6)[GlcNAc(b1-2)Man(a1-3)]Man(b1-4)GlcNAc(b1-4)GlcNAc. In short, it runs like this:
as §1

Experiment [20] concerns Gal(b1-4)GlcNAc(b1-2)[Gal(b1-4)GlcNAc(b1-6)]Man(a1-6)[Gal(b1-4)GlcNAc(b1-2)Man(a1-3)]Man(b1-4)GlcNAc(b1-4)[Fuc(a1-6)]GlcNAc. In short, it runs like this: as §1

Turning to LcI (Legionella pneumophila), the “glycan array binding signal (z-score)” value in [1] was 0.449; in [2] it was 0.017; in experiment [3] it was 0.132; in [4] it was -0.212; in experiment [5], 0.132.

Regarding BambL (Burhholderia ambifaria), Q0B4G1, the results for the “glycan array binding signal (z-score)” value in [6], in experiment [7] and in experiment [8] were -0.313, 0.351 and -0.301, respectively.

Take Wza (Escherichia coli), P0A930: the “glycan array binding signal (z-score)” value in experiment [9] is 1.02.

As to Epa22, the “glycan array binding signal (z-score)” value in experiment [7] turned out to be 1.95.

With Actinohivin (Actinomycete K97), the results for the “glycan array binding signal (z-score)” value in [10] and in experiment [11] were 0.097 and -0.012, respectively.

Take “SiiE (Salmonella typhimurium), A0A0H3NVH0”: the entries for the “glycan array binding signal (z-score)” value in experiment [12] and in experiment [13] were 2.4 and 0.213, respectively.

With AgI/IIC123-GFP (Streptococcus mutans), the “glycan array binding signal (z-score)” value is -0.449 in experiment [2], -0.015 in [14], 3.9 in experiment [15] and -0.185 in experiment [16].

As for “SpGH101 (Streptococcus pneumoniae), Q8DR60”, the “glycan array binding signal (z-score)” value in experiment [17] is -0.178; in experiment [18], -0.069.

Regarding “AgI/II Vhelical-GFP (Streptococcus mutans)”, the “glycan array binding signal (z-score)” value in experiment [19] is -0.18; in experiment [20] it was -0.078; in experiment [14], -0.092; in [10], 0.214.

Values taken from the supplement of paper PMC8728848.
